# Reference: the supplement of paper PMC11732987, “Enantioselective OTUD7B fragment discovery through chemoproteomics screening and high-throughput optimisation” (Communications Chemistry, 2025)
# Unmarked numbers belong to inactive results.
# Tests used:
# Assay in all cases: log2 ratio of Biotin-Ahx-Ub-VS probe labelling (fragment/DMSO); higher = less target engagement (more negative = stronger competition), active = hit call of the paper (q ≤ 0.05, log2 ratio ≤ -1)
# Conditions in all cases: compound concentration: 200 uM; treatment time: 3 h
# USP19 = target: T1, USP19 (UniProt O94966)
# T1 sequence (whole entry): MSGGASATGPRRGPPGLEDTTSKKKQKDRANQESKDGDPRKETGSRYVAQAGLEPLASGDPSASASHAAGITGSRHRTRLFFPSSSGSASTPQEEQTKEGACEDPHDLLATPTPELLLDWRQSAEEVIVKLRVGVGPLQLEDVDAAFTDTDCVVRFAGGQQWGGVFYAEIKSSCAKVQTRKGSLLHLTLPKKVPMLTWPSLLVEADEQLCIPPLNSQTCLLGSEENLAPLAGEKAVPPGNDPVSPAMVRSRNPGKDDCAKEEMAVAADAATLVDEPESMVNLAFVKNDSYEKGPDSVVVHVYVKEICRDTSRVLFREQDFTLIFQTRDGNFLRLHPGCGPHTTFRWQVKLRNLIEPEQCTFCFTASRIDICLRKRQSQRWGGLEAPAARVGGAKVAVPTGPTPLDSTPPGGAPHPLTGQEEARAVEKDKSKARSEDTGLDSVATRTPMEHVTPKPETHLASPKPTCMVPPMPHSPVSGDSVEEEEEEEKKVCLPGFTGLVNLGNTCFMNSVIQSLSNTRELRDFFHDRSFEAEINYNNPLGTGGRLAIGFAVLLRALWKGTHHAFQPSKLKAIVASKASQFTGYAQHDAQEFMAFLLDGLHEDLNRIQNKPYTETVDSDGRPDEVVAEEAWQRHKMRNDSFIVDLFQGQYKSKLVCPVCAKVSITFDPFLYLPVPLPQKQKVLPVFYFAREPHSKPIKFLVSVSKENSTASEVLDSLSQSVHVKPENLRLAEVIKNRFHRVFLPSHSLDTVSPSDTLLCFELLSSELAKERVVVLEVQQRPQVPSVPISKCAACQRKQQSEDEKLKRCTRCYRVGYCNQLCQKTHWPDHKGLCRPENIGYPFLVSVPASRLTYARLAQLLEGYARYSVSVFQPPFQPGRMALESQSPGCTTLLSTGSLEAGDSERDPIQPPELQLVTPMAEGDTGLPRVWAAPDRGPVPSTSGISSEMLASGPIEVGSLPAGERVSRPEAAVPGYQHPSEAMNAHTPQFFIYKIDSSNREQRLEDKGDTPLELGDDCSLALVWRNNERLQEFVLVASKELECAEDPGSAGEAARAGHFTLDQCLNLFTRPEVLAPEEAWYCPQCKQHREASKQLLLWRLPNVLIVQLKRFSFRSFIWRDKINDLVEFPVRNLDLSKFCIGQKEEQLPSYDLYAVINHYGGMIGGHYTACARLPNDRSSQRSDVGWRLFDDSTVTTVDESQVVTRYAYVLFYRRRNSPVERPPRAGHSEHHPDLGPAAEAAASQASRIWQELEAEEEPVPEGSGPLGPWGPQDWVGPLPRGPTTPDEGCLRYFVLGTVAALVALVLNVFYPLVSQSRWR
# Method in brief: (§1)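 HEK293T lysate in Tris/CHAPS/IGEPAL buffer with protease inhibitors (495 µg per sample) was given fragment at 200 µM or vehicle for 3 h, in triplicate. It then received Biotin-Ahx-Ub-VS at 0.5 µM final for 1 h. Labelled DUBs were NeutrAvidin-enriched, digested with LysC and trypsin, and run by diaPASEF LC-MS/MS. Values are average log2 fragment/vehicle ratios by unpaired t-test on global-median-normalised Spectronaut quantities of proteins with ≥2 unique peptides.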
# USP24 = USP24 (UniProt Q9UPU5)
# Method in brief: as §1
# USP25 = target: T2, USP25 (UniProt Q9UHP3)
# T2 sequence (whole entry): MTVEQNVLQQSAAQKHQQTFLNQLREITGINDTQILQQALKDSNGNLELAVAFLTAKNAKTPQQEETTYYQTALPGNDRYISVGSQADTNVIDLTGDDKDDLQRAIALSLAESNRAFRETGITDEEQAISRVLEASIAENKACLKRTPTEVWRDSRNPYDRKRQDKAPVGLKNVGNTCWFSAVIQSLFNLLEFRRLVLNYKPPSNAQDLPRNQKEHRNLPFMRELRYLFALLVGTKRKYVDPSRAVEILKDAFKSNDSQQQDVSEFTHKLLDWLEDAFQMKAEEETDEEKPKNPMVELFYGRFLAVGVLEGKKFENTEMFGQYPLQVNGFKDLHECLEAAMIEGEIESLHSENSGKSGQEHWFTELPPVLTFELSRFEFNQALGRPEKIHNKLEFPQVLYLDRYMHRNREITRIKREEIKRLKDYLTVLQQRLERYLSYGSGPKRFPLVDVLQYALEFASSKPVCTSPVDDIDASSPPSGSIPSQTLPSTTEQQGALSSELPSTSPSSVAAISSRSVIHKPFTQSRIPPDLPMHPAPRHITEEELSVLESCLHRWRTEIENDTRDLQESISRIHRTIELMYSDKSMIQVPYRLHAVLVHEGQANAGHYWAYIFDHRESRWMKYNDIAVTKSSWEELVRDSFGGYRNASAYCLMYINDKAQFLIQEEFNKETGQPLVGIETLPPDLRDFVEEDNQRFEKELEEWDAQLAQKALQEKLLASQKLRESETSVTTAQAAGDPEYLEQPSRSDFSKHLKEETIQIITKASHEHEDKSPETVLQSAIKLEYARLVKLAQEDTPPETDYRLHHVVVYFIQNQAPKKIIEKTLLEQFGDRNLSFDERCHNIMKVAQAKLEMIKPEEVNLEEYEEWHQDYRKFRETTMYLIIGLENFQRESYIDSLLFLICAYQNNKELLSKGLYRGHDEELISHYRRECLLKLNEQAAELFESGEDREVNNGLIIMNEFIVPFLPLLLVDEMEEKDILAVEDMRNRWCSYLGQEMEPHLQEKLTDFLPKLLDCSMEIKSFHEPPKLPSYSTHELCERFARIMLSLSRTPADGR
# Method in brief: as §1
# USP28 = target: T3, USP28 (UniProt Q96RU2)
# T3 sequence (whole entry): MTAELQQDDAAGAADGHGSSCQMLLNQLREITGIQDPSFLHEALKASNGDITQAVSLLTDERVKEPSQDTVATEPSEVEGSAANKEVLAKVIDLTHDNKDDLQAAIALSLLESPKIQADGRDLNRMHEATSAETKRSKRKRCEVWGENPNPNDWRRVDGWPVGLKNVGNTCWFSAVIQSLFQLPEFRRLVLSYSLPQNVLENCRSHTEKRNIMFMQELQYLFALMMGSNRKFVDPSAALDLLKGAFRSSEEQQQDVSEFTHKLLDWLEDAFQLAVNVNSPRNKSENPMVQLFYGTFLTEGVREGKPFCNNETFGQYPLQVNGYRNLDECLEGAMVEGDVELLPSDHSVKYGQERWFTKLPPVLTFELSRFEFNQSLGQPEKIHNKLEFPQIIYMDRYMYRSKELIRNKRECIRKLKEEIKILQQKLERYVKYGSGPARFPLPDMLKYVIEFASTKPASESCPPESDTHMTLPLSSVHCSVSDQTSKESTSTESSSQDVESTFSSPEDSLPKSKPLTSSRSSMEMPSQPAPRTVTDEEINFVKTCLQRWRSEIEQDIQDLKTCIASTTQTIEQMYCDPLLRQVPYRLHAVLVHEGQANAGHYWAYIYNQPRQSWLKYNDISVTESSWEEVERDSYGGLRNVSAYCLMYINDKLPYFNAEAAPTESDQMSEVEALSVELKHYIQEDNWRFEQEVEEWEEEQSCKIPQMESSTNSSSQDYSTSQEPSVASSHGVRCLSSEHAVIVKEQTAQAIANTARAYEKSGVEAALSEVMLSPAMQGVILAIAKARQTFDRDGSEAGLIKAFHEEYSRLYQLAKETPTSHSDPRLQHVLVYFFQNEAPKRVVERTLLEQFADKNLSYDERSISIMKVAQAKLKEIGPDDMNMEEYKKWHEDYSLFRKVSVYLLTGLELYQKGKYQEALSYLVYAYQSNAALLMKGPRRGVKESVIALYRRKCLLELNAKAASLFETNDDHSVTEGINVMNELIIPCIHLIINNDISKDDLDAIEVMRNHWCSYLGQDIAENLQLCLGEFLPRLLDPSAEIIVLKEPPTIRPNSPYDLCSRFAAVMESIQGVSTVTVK
# Method in brief: as §1
# Chain of USP24 (Q9UPU5 whole entry): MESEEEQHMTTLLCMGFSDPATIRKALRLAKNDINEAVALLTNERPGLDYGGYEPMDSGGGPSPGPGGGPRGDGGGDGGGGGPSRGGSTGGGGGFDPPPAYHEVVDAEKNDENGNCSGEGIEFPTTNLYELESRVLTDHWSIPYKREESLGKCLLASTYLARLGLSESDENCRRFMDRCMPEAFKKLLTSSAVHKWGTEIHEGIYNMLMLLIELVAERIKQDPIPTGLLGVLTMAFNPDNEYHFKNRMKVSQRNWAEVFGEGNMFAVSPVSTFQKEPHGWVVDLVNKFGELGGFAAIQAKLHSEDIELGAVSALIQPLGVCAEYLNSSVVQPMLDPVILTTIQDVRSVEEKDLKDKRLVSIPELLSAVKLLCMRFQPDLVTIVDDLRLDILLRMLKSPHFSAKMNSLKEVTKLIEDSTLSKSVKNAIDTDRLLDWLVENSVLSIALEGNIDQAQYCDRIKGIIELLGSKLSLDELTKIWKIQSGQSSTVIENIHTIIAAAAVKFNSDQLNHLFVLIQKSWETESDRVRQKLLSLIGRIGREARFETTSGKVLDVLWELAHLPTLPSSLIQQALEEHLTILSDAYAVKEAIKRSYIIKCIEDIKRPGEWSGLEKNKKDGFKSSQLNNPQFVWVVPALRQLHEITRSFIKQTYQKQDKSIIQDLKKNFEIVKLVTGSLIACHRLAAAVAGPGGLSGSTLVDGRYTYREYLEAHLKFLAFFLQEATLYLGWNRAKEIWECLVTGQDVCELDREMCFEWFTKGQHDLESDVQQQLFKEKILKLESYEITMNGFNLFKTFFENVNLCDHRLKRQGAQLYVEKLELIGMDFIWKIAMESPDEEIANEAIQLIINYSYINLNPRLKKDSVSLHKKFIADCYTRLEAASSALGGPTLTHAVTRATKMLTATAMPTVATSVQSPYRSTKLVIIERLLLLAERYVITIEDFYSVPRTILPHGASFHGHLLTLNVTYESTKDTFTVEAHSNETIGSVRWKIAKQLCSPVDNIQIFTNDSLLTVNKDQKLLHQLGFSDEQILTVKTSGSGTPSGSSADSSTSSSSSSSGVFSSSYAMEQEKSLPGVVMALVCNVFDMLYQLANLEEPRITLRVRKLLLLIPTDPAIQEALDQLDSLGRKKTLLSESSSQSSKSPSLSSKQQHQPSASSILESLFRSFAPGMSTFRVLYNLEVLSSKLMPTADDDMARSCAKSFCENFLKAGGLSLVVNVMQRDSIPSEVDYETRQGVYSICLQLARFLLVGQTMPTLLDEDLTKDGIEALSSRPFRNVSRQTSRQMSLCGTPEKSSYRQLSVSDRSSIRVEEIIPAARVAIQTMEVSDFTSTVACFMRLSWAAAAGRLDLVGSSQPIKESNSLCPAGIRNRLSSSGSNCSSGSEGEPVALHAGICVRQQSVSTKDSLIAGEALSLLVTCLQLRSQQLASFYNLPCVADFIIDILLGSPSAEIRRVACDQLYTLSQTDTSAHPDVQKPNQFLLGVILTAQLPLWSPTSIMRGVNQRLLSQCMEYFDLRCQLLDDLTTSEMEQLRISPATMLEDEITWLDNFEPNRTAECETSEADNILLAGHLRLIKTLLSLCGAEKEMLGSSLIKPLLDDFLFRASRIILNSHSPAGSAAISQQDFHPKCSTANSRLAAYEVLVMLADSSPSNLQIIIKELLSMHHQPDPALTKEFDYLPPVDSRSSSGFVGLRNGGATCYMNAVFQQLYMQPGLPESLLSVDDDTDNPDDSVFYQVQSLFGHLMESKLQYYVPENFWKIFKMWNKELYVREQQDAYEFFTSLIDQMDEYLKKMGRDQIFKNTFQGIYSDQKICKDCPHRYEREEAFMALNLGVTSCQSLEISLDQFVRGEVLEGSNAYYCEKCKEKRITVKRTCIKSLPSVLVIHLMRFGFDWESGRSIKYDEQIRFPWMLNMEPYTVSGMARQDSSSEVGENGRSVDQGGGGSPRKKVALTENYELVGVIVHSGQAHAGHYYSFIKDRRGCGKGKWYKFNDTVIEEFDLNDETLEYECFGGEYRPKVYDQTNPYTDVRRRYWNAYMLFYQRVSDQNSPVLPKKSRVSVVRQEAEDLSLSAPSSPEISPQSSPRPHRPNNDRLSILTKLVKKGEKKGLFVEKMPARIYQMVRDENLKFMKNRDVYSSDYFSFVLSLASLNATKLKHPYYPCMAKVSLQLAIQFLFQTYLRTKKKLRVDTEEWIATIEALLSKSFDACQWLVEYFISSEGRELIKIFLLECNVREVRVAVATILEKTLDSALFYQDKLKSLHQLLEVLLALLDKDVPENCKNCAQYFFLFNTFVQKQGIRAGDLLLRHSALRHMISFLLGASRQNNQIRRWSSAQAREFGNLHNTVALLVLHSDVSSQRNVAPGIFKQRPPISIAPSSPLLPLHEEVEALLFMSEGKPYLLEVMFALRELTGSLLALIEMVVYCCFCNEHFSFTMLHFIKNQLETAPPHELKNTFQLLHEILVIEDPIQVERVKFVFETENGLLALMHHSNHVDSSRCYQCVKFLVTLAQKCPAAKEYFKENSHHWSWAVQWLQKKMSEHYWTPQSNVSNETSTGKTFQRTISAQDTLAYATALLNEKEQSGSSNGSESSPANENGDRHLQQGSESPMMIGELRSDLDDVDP
smiles,measurement,setting,value
NS(=O)(=O)c1ccc(Cl)c(NC(=O)CCl)c1,log2 ratio of Biotin-Ahx-Ub-VS probe labelling,USP19,-0.307
same,log2 ratio of Biotin-Ahx-Ub-VS probe labelling,USP24,-0.149
same,log2 ratio of Biotin-Ahx-Ub-VS probe labelling,USP25,-1.57 (active)
same,log2 ratio of Biotin-Ahx-Ub-VS probe labelling,USP28,-1.42 (active)
